According to PubChem BioAssay (Tox21):
Values without a mark were called inactive. Inconclusive results are not listed. A call without a number means that no potency is given here. The source made the active and inactive calls. Unless noted, the call rests on the fitted dose curve; in most records, active means well fitted curve in the direction sought with a large enough effect in the repeat runs; inconclusive means weak or mixed curves; inactive means no such curve, though single readings can be large; an effect the other way counts as inactive or inconclusive.

What was measured:
[1] = A CellTox Green Cytotoxicity Assay to monitor cytotoxicity in HEK293 cells - 32 hour (AID 1224881); further: nearly all actives have a fitted effect of over 40% in size
In short: (§1)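 Cytotoxicity was tracked continuously in HEK293 cells by a DNA-binding dye excluded from viable cells. Compounds were transferred in DMSO 5 h after seeding; fluorescence was recorded at intervals up to 40 h.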

[2] = A CellTox Green Cytotoxicity Assay to monitor cytotoxicity in HepG2 cells - 0 hour (AID 1224882); further: nearly all actives have a fitted effect of over 35% in size
In short: (§2)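 Real-time, homogeneous cytotoxicity readout: dead-cell DNA staining by CellTox Green in HepG2 monolayers, fluorescence measured at timed intervals up to 40 h of continuous compound exposure.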

[3] = A CellTox Green Cytotoxicity Assay to monitor cytotoxicity in HepG2 cells - 32 hour (AID 1224883); further: nearly all actives have a fitted effect of over 50% in size
In short: as §2

[4] = qHTS RealTime-Glo MT Cell Viability Assay in HepG2 cells - 16 hour (AID 1224885); further: nearly all actives have a fitted effect of over 50% in size
In short: (§3)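 Cells + NanoLuc/prosubstrate dispensed (600 cells/well) → 5 h at 37 C/5% CO2 → compounds in DMSO transferred → 40 h incubation at 37 C, luminescence read at 0, 8, 16, 24, 32, 40 h.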

[5] = qHTS RealTime-Glo MT Cell Viability Assay in HEK293 cells - 24 hour (AID 1224886); further: nearly all actives have a fitted effect of over 50% in size; further: potency means the concentration at half of the fitted maximal effect
In short: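 Tox21 10K qHTS, HEK293, 600 cells/well, RealTime-Glo reagent co-dispensed with cells; 5 h preincubation, compound by pintool, 37 C, luminescence at 0–40 h.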

[6] = qHTS RealTime-Glo MT Cell Viability Assay in HEK293 cells - 8 hour (AID 1224887); further: nearly all actives have a fitted effect of over 50% in size; further: potency means the concentration at half of the fitted maximal effect
In short: (§4)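 Nonlytic bioluminescent viability monitoring. HEK293 at 600 cells/well with reagent; 5 h settle; compound transfer by pintool; plates held at 37 C and read at set time points.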

[7] = A CellTox Green Cytotoxicity Assay to monitor cytotoxicity in HEK293 cells - 16 hour (AID 1224888); further: nearly all actives have a fitted effect of over 35% in size
In short: as §1

[8] = A CellTox Green Cytotoxicity Assay to monitor cytotoxicity in HepG2 cells - 8 hour (AID 1224890); further: nearly all actives have a fitted effect of over 45% in size
In short: as §2

[9] = qHTS assay to identify small molecule antagonists of the estrogen receptor alpha (ER-alpha) signaling pathway using the BG1 cell line in the presence of 0.1 nM 17-beta-estradiol - cell viability counter screen (AID 1259241); further: nearly all actives have a fitted effect of over 40% in size
In short: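 Estradiol-stimulated (0.1 nM) VM7Luc4E2 cells exposed to compounds 22 hr; viability measured by fluorescence of cleaved CellTiter-Fluor substrate after 30 min.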

[10] = qHTS assay to identify small molecule antagonists of the androgen receptor (AR) signaling pathway using the MDA cell line in the presence of 0.5 nM R1881 - cell viability counter screen (AID 1259242); further: nearly all actives have a fitted effect of over 45% in size; further: potency means the concentration at half of the fitted maximal effect
In short: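 Cytotoxicity toward MDA-kb2 cells is measured by CellTiter-Fluor live-cell protease fluorescence after 16 hr compound exposure at 37C in the presence of 0.5 nM R1881 stimulator.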

[11] = target: Androgen receptor (Homo sapiens) (UniProt P10275); assay: qHTS assay to identify small molecule antagonists of the androgen receptor (AR) signaling pathway using the MDA cell line in the presence of 0.5 nM R1881 (AID 1259243); further: nearly all actives have a fitted effect of over 50% in size; further: potency means the concentration at half of the fitted maximal effect
Chain of Androgen receptor (Homo sapiens) (P10275 whole entry, looked up): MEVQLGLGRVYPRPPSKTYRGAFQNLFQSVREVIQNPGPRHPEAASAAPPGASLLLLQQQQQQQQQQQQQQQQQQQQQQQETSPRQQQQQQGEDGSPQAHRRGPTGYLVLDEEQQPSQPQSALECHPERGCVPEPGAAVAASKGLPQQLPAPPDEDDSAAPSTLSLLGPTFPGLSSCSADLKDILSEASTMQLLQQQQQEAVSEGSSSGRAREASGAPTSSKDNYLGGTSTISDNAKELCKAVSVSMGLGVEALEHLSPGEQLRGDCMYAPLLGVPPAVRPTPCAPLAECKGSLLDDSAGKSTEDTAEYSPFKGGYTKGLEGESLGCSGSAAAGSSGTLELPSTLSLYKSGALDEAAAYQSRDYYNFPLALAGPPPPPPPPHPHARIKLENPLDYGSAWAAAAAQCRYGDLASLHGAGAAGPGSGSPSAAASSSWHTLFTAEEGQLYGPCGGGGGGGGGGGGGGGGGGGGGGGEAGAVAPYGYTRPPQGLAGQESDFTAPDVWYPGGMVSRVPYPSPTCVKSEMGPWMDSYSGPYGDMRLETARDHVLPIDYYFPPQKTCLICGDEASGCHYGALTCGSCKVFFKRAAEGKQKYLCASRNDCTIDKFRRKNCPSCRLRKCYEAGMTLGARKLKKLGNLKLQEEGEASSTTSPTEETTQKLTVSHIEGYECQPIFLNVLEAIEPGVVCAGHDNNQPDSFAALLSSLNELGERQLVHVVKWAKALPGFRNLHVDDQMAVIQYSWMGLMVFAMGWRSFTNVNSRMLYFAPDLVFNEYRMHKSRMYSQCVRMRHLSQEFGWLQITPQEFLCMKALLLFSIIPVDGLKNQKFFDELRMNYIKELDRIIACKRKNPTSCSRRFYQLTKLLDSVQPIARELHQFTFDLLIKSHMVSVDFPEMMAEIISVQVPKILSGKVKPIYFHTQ
In short: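 Steps: seed MDA-kb2 cells, incubate 5 hr at 37C; pin-transfer compounds in DMSO; add R1881 to 0.5 nM final; incubate 16 hr; add ONE-Glo, wait 30 min at room temperature; read luminescence.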

[12] = target: Estrogen receptor (Homo sapiens) (UniProt P03372); assay: qHTS assay to identify small molecule antagonists of the estrogen receptor alpha (ER-alpha) signaling pathway using the BG1 cell line in the presence of 0.1 nM 17-beta-estradiol (AID 1259244); further: nearly all actives have a fitted effect of over 50% in size; further: potency means the concentration at half of the fitted maximal effect
Chain of Estrogen receptor (Homo sapiens) (P03372 whole entry, looked up): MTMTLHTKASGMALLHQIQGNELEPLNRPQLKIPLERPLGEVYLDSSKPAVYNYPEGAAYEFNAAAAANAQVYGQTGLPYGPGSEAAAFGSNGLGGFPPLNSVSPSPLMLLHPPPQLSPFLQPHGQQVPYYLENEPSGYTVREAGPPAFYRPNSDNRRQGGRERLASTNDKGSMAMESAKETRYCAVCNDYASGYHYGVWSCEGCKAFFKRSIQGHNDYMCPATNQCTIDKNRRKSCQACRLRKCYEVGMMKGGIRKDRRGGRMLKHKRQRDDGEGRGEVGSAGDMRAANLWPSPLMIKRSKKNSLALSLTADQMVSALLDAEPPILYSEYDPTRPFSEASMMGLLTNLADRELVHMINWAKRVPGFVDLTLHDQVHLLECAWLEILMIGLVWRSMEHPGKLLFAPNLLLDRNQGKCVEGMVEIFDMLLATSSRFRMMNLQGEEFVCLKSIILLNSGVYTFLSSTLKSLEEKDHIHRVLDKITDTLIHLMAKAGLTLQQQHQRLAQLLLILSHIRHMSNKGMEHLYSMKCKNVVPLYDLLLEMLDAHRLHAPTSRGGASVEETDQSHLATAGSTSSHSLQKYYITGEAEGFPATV
In short: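 After 5 days in hormone-depleted medium (charcoal-stripped serum, no phenol red), VM7Luc4E2 cells were seeded, incubated 24 h, then co-treated with compound and 0.1 nM (final) estradiol for 22 h before luminescence detection.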

[13] = qHTS assay to identify small molecule HDAC inhibitors (AID 1259364); further: top concentration of the series differs between compounds; nearly all actives have a fitted effect of over 45% in size
In short: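 Homogeneous cell-based luminescent assay of endogenous class I/II HDAC activity; HCT-116 cells, 2 h compound exposure, 30 min HDAC-Glo development at RT.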

[14] = qHTS assay to identify small molecule HDAC inhibitors - cell viability counter screen (AID 1259365)
In short: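 After overnight seeding at 1,500 cells per well, wild-type HCT-116 cultures took up compounds in DMSO for 2hr at 37 C. Viable cell content came from luminescence with CellTiter-Glo.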

[15] = qHTS assay to identify small molecule agonists of the sonic hedgehog signaling (Shh) pathway - cell viability counter screen (AID 1259366); further: nearly all actives have a fitted effect of over 50% in size
In short: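 Same-well cytotoxicity read. Gli1-Luc reporter 3T3 cells; compounds 24hr, 37C/5% CO2; CellTiter-Fluor fluorescence.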

[16] = qHTS assay to identify small molecule antagonists of the sonic hedgehog signaling (Shh) pathway - cell viability counter screen (AID 1259367); further: nearly all actives have a fitted effect of over 55% in size
In short: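 Seed 3T3 Gli1-Luc cells at 2,000 per well; incubate 4 hr; add compound in DMSO, then conditioned medium; incubate at 37C with 5% CO2; add CellTiter-Fluor after 23 hr; read fluorescence 1 hr later.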

[17] = qHTS RealTime-Glo MT Cell Viability Assay in HEK293 cells - 0 hour (AID 1224880); further: top concentration of the series differs between compounds; nearly all actives have a fitted effect of over 45% in size
In short: as §4

[18] = A CellTox Green Cytotoxicity Assay to monitor cytotoxicity in HEK293 cells - 8 hour (AID 1224884); further: nearly all actives have a fitted effect of over 35% in size
In short: as §1

[19] = qHTS RealTime-Glo MT Cell Viability Assay in HepG2 cells - 0 hour (AID 1224889); further: nearly all actives have a fitted effect of over 50% in size; further: potency means the concentration at half of the fitted maximal effect
In short: as §3

[20] = qHTS assay to identify small molecule phospholipidosis (PLD) inducers (AID 1259344; active means well fitted curve in the direction sought with a large enough effect; an effect the other way counts as inactive or inconclusive)
In short: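 Quantitative HTS in HepG2: compound plus LipidTOX Red dye for 24 h, paraformaldehyde fixation with Hoechst 33342, widefield high-content imaging; amiodarone as positive and DMSO as negative control.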

Row | SMILES | Potency [1] | Potency [2] | Potency [3] | Potency [4] | Potency [5] | Potency [6] | Potency [7] | Potency [8] | Potency [9] | Potency [10] | Potency [11] | Potency [12] | Potency [13] | Potency [14] | Potency [15] | Potency [16] | Potency [17] | Potency [18] | Potency [19] | outcome [20]
1 | CCCc1c(OCCCOc2ccc(OCC(=O)O)cc2)ccc(C(C)=O)c1O | inactive | inactive | inactive | inactive | inactive | inactive | inactive | inactive | inactive | inactive | inactive | inactive | inactive | inactive | inactive | inactive |  |  |  | 
2 | NCC1CCCC(CN)C1 (stereo not drawn) |  | inactive |  | inactive | inactive | inactive | inactive | inactive | inactive | inactive | inactive |  | inactive | inactive | inactive | inactive | inactive | inactive | inactive | 
3 | N#C/C(=C1/SC[C@@H](c2ccc(Cl)cc2Cl)S1)n1ccnc1 |  | inactive |  |  |  |  | inactive | inactive | inactive | inactive |  |  | inactive | inactive | inactive | inactive | inactive | inactive | inactive | inactive
4 | CCC(=O)OC/C=C/c1ccccc1 |  | inactive |  | inactive | inactive | inactive | inactive |  | inactive | inactive |  | inactive | inactive | inactive | inactive | inactive | inactive | inactive | inactive | 
5 | CC[C@@H]([C@H](C)O)n1ncn(-c2ccc(N3CCN(c4ccc(OC[C@@H]5CO[C@@](Cn6cncn6)(c6ccc(F)cc6F)C5)cc4)CC3)cc2)c1=O | inactive | inactive | inactive |  | 2.68 µM (active) | 6.01 µM (active) | inactive | inactive | inactive | 26.6 µM (active) |  |  | inactive | inactive | inactive | inactive |  | inactive | inactive | inactive
6 | CCN(Cc1cccc(S(=O)(=O)O)c1)c1ccc(C(=C2C=CC(=[N+](CC)Cc3cccc(S(=O)(=O)[O-])c3)C=C2)c2ccccc2)cc1 | inactive | inactive | inactive | inactive | inactive | inactive | inactive | inactive | inactive | inactive |  | inactive | inactive | inactive | inactive | inactive |  | inactive |  | 
7 | O=C1NCCN1 |  | inactive | inactive | inactive | inactive | inactive |  |  | inactive | inactive |  |  | inactive | inactive | inactive | inactive | inactive |  | inactive | 
8 | Brc1cc(-c2ccc(Br)c(Br)c2Br)cc(Br)c1Br |  |  |  | inactive | inactive | inactive | inactive | inactive | inactive | inactive |  |  | inactive | inactive | inactive | inactive | inactive | inactive | inactive | 
9 | O=C(CCC1CCN(Cc2ccccc2)CC1)c1ccc2c(c1)NCCCC2 |  |  |  | inactive | 9.52 µM (active) | 9.52 µM (active) |  | inactive | inactive | inactive | 29.8 µM (active) | 26.6 µM (active) | inactive | inactive | inactive | inactive | inactive | inactive | inactive | inactive
10 | C[C@@H]1C[C@H]2[C@@H]3CCC4=CC(=O)C=C[C@]4(C)[C@@]3(F)[C@@H](O)C[C@]2(C)[C@H]1C(=O)CO | inactive | inactive | inactive | inactive | inactive | inactive | inactive | inactive | inactive | inactive |  |  | inactive | inactive | inactive | inactive |  | inactive |  | 
11 | CCCCCCCCCCCC[N+](C)(C)CCCS(=O)(=O)[O-] |  | inactive | inactive | inactive | inactive | inactive |  | inactive | inactive | inactive |  |  | inactive | inactive | inactive | inactive | inactive |  | inactive | 
12 | CCCCC(=O)O[C@]1(C(=O)CO)CC[C@H]2[C@@H]3CCC4=CC(=O)CC[C@]4(C)[C@H]3[C@@H](O)C[C@@]21C | inactive | inactive | inactive | inactive |  | inactive | inactive | inactive | inactive | inactive |  |  | inactive | inactive | inactive | inactive |  | inactive | 9.52 µM (active) | inactive
13 | CCCOCCOCCO |  | inactive |  | inactive | inactive | inactive |  | inactive | inactive | inactive |  | inactive | inactive | inactive | inactive | inactive | inactive | inactive | inactive | 
14 | CCc1cccc(N(C)C(N)=Nc2cccc3ccccc23)c1 |  | inactive |  | inactive | inactive | inactive | inactive | inactive | inactive | inactive | inactive |  | inactive | inactive | inactive | inactive | inactive | inactive | inactive | inactive
15 | Nc1ccc(S(=O)(=O)O)c(N)c1 |  | inactive | inactive | inactive |  | inactive |  | inactive | inactive | inactive |  | inactive | inactive | inactive | inactive | inactive | inactive |  | inactive | 
16 | CCCCCCCCCCCC[N+](C)(C)CC(=O)[O-] |  |  |  | inactive | inactive | inactive |  | inactive | inactive | inactive |  |  | inactive | inactive | inactive | inactive | inactive |  | inactive | 
